# Source: PubChem BioAssay
# Calls of active or inactive are those of the source.
# Experiments:
# Albumin (Bos taurus) = Albumin (Bos taurus) (UniProt P02769); test: compounds binding labelled BSA control protein – biochemical, small-molecule microarray, Alexa647 label, 635/667 nm fluorescence, artefact control for SMM control protein annotation, profiling panel (AID 1118); settings: BSA-A647 binding, fluorescence 635 nm, higher = more signal;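 note: score merges 667 nm emission intensity and signal-to-noise per printed compound spot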
# Sequence of Albumin (Bos taurus) (P02769 whole entry, looked up): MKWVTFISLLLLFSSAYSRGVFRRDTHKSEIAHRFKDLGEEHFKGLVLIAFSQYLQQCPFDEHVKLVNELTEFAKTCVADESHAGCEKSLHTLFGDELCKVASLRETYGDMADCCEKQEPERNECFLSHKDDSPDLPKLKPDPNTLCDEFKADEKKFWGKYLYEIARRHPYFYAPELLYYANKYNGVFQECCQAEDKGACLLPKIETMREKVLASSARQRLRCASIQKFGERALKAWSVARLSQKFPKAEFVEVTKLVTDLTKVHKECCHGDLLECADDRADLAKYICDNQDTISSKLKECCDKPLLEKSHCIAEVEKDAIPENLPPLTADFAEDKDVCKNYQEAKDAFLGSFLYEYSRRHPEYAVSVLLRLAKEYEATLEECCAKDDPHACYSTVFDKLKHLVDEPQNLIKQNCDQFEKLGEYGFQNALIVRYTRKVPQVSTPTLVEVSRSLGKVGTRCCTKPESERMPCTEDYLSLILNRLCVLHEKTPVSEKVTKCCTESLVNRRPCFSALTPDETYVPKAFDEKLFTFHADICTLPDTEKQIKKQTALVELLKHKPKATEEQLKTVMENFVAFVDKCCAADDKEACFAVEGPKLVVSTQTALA
# [1] = probe aXIP binding to arrayed compounds – biochemical, NeuroSMM set, 635/667 nm fluorescence, primary screen (AID 1119); settings: small-molecule microarray, higher = more signal, called active from +8 up or from −8 down;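 note: probe is the protein aXip251-270 applied at 1 µg/mL to compound-printed slides; binding of probe to printed compounds measured as 667 nm fluorescence plus signal to noise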
# [2] = probe aNOTCH3 binding on compound microarray – biochemical, small-molecule microarray, 635/667 nm fluorescence, primary screen (AID 1120); settings: higher = more signal;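 note: probe is a biotin-tagged antibody raised against NOTCH3 rather than NOTCH3 protein; score merges spot fluorescence near 667 nm with spot signal to noise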
# [3] = probe aNOTCH2 binding on compound microarray – biochemical, small-molecule microarray, 635/667 nm fluorescence, primary screen (AID 1121); settings: higher = more signal;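 note: score merges feature fluorescence read at 667 nm with its signal to noise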
# [4] = target: Carbonic anhydrase 2 (Homo sapiens) (UniProt P00918); test: compounds binding carbonic anhydrase 2 – biochemical, small-molecule microarray, Alexa647-labelled CAII, profiling panel (AID 1122); settings: CAII-A647 binding fluorescence, higher = more signal
# [5] = COS7 lysate on small-molecule microarray, probe aHis, 635 nm (AID 1123); settings: COS7 cell lysate, fluorescence, higher = more signal;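 note: z-score combines 667nm fluorescence intensity with signal-to-noise per printed compound spot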
# [6] = probe aLAP1 signal on lysate-treated microarray – cell lysate, small-molecule microarray, COS7 lysate, primary screen (AID 1124); settings: probe aLAP1, fluorescence, higher = more signal;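 note: lysate comes from COS7 cells expressing LAP1 and is applied at 0.3 µg/mL; score merges spot fluorescence near 667 nm with signal-to-noise over triplicate slides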
# Sam68 (KHDRBS1) = test: compounds binding KHDRBS1 protein – biochemical, small-molecule microarray, 635 nm fluorescence, primary screen (AID 1125); settings: higher = more signal;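 note: score merges 667 nm channel intensity with signal to noise over triplicate slides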
# [7] = system: Chordin-like protein 2 (CHRDL2); test: compounds binding chordin-like 2 – biochemical, small-molecule microarray, 635 nm fluorescence, primary screen (AID 1126); settings: fluorescence 635 nm, higher = more signal;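 note: printed compound slides probed with Chrdl2 protein at 4 µg/mL for 1 h at 4 C; score merges 667 nm emission intensity with signal to noise over three replicate slides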
# [8] = target: Concanavalin-A (Canavalia ensiformis) (UniProt P02866); test: compounds binding concanavalin A lectin – biochemical, small-molecule microarray, Alexa647 label, 635 nm, artefact control for SMM control protein annotation, primary screen (AID 1127); settings: ConA-A647 binding fluorescence, higher = more signal;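 note: z combines 667 nm emission intensity with signal-to-noise across three replicate slides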
# Sequence of Concanavalin-A (Canavalia ensiformis) (P02866 whole entry, looked up): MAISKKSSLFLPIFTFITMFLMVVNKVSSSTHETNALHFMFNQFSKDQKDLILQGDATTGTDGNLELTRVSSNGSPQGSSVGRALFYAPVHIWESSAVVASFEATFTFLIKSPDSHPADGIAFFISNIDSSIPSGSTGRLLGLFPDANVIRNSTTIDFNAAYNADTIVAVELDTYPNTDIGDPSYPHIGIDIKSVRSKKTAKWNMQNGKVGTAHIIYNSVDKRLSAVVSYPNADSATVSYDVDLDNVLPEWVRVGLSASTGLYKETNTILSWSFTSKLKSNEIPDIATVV
Structure (SMILES),composite z-score (Albumin (Bos taurus)),composite Z-score [1],composite z-score [2],composite z-score [3],composite z-score [4],composite z-score [5],composite z-score [6],composite z-score (Sam68 (KHDRBS1)),composite z-score [7],composite z-score [8]
CC(C)N1C(=O)c2ccccc2[C@](C)(C(=O)NC2CC2)[C@@H]1c1ccc(CO)cc1,0.375,-0.116 (inactive),-0.0557,-0.171,0.665,1.41,-0.141,0.424,0.172,0.699
CCCC[C@@H]1C[C@H]1[C@@H](NC(=O)c1ccco1)c1ccccc1,0.277,-0.264 (inactive),-0.25,-0.193,-0.504,-0.185,-0.697,-0.555,-1.41,-0.945
CN1C(=O)C2C(C1=O)C1C=C(c3ccc(CO)cc3)C2C(C2CC2)N1Cc1sc2ccccc2c1Cl (stereo not given),0.947,-0.0285 (inactive),0.248,0.114,0.661,2.59,0.74,1.3,-0.124,1.21
CO[C@H]1O[C@H](CO)[C@@H](OC(=O)Nc2ccc3c(c2)OCO3)[C@H](OC(=O)Nc2ccc3c(c2)OCO3)[C@H]1OC(=O)Nc1ccc2c(c1)OCO2,0.733,0.204 (inactive),0.307,-0.0483,0.7,2.73,0.804,1.29,0.138,1.07
O=C(NCC(F)(F)F)[C@@H]1c2ccccc2C(=O)N(Cc2ccccc2)[C@H]1c1ccc(CO)cc1,-1.27,0.111 (inactive),-0.354,-0.0586,0.723,1.08,0.345,-0.141,-1.57,-0.331
[N-]=[N+]=NCc1ccccc1C[C@]1(C(=O)NCCN2CCOCC2)N=C(c2ccc(OCCCO)cc2)O[C@H]1c1ccccc1CN=[N+]=[N-],0.825,-0.0191 (inactive),0.399,-0.0474,0.337,-0.827,0.736,1.13,-0.0255,1.05
O[C@@H](Cc1ccccc1)[C@@H](/C=C/c1ccccc1)NCc1ccccc1Br,-0.786,-0.577 (inactive),-0.358,-0.192,-0.53,0.0935,-0.329,-0.815,-0.77,-1.05
O=c1cccc(-c2ccccc2)o1,0.66,2.27 (inactive),-0.0933,-0.0974,0.51,-0.295,-0.0258,-1.1,0.223,-0.234
CC1CC/C=C\[C@H]2OC34C=CCN(CCN5CCOCC5)C(=O)[C@H]3N(CCCCCO)C(=O)[C@@H]4C2C(=O)O1 (stereo not given in full),-1.19,0.905 (inactive),-0.178,-0.175,0.899,-0.471,-0.653,-1.25,-0.191,-0.233
O=C(NCC(O)CO)[C@@]1(Cc2ccccc2)COC(c2ccc(OCCCO)cc2)=N1 (stereo not given in full),0.536,-0.936 (inactive),-0.0984,-0.189,0.738,0.737,-0.192,-0.274,-0.445,-1.4
O=C(CS)NCCCCCNC(=O)[C@H]1C[C@H]2C(=O)N[C@@H](Cc3ccccc3)C(=O)N2[C@H]1c1cccc(OCCO)c1,-1.62,0.482 (inactive),0.273,-0.0562,0.484,1.75,0.76,1.31,1.43,1.18
C=CCOC(=O)[C@@H]1[C@H]2C(=O)O[C@H](c3ccccc3)[C@H](c3ccccc3)N2[C@H](c2ccc(OCCOC(=O)[C@H]3C[C@H]4C(=O)N[C@@H](CC(C)C)C(=O)N4[C@H]3c3cccc(OCCO)c3)cc2)[C@@]12C(=O)Nc1ccc(I)cc12,-0.413,-0.367 (inactive),0.19,-0.0424,0.35,1.48,0.334,1.29,1.04,1.14
[N-]=[N+]=NCc1ccccc1[C@@H]1OC(c2ccc(OCCCO)cc2)=N[C@]1(Cc1ccccc1)C(=O)O,0.188,1.38 (inactive),-0.0362,-0.0836,0.607,2.25,-0.324,1.13,-0.817,0.802
CN(C)CCCC[C@@H]1NC(=O)[C@@H]2C[C@H](C(=O)NCCCCCCN)[C@H](c3ccc(O)cc3)N2C1=O,-0.254,0.142 (inactive),0.575,0.271,0.674,1.81,0.821,1.31,0.808,0.616
CCCC[C@H]1OB(O)C[C@H]2C1=C(C)Cn1c(=O)n(-c3ccccc3)c(=O)n12,0.242,-0.426 (inactive),-0.236,-0.177,-0.159,0.549,0.144,0.401,0.77,0.0577
COc1ccc([Si](C)(C)[C@H]2[C@H](CC(=O)N(CCO)Cc3ccccc3)O[C@@]3(C(=O)N(Cc4cccc(N5C(=O)c6cccc7cccc5c67)c4)c4ccccc43)[C@@H]2C)cc1,0.375,-0.025 (inactive),-0.0821,-0.154,0.519,0.934,0.228,0.75,-0.108,1.09
Cc1ccc(S[C@]2(C(=O)NCCN3CCOCC3)CC(=O)N(C3CCCCC3)[C@@H]2c2ccc(CO)cc2)cc1,0.869,0.562 (inactive),0.0525,-0.0621,0.617,1.83,0.437,1.16,-0.179,1.07

Structure (SMILES),composite z-score (Albumin (Bos taurus)),composite Z-score [1],composite z-score [2],composite z-score [3],composite z-score [4],composite z-score [5],composite z-score [6],composite z-score (Sam68 (KHDRBS1)),composite z-score [7],composite z-score [8]
CC(=O)NCCCC[C@@H]1NC(=O)[C@@H]2C[C@H](C(=O)NCCCCCC[N+](C)(C)C)[C@H](c3cccc(OCCO)c3)N2C1=O,-0.384,0.13 (inactive),0.163,-0.0896,0.675,1.53,0.348,1.22,1.13,1.09
COC(=O)c1nc2oc1CC[C@@H](CO)NC(=O)N(C)Cc1cn(nn1)C[C@H](Cc1ccccc1)NC2=O,0.775,-0.275 (inactive),-0.256,-0.152,0.942,1.02,0.483,0.178,0.376,0.667
COc1ccc([Si](C)(C)[C@@H]2[C@@H](CC(=O)N3Cc4ccccc4C[C@H]3CO)O[C@]3(C(=O)N(Cc4cccc(N5C(=O)COc6ccccc65)c4)c4ccccc43)[C@H]2C)cc1,0.566,1.33 (inactive),0.0905,-0.177,0.423,0.629,0.344,1.07,0.692,1.11
CCCC[C@H]1OB(O)C[C@H]2C1=C(COc1ccccc1)C[C@H]1C(=O)N(Cc3ccccc3)C(=O)[C@H]12,0.117,0.142 (inactive),0.0203,-0.108,0.602,0.383,0.154,0.868,0.0092,1.12
C=C[C@H](C)[C@H](OC(=O)Nc1ccc(OC)cc1)c1ccc(O)c2ccccc12,0.171,0.741 (inactive),-0.185,-0.193,0.696,0.702,0.513,-0.07,0.396,-0.503
OCCCc1cc[n+](Cc2cccc(OC(F)(F)F)c2)cc1,0.589,0.755 (inactive),0.147,-0.101,0.842,2.02,0.348,1.28,0.421,1.09
O=C1O[C@H](c2ccccc2)[C@H](c2ccccc2)N2[C@H]1[C@@H](C(=O)N1CCCCCCC1)[C@]1(C(=O)Nc3ccc(C#CC4=CCCCC4)cc31)[C@H]2c1ccc(O)cc1,0.599,10.9 (active),2.37,1.22,1.1,5.31,1.2,1.35,1.71,1.14
COC(=O)[C@@]1(Cc2ccc(F)cc2)[C@H]2c3cc(C(=O)N(C)C)n(CCc4c[nH]c5ccc(OC)cc45)c3C[C@H]2CN1C(=O)c1ccccc1,0.655,0.0904 (inactive),0.351,0.317,0.617,2.74,0.606,1.1,-0.705,-0.203
C=CCNC(=O)[C@@H]1[C@H]2C(=O)O[C@H](c3ccccc3)[C@H](c3ccccc3)N2[C@H](c2ccccc2OCCO)[C@@]12C(=O)N(C(=O)OCCOC)c1ccc(C#CCC(C(=O)OC)C(=O)OC)cc12,0.718,1.26 (inactive),1.41,0.526,0.505,3.05,1.33,1.32,1.49,1.15
[N-]=[N+]=NCc1ccccc1C[C@]1(C(=O)NCc2ccccc2)COC(c2ccc(OCCCO)cc2)=N1,0.632,0.452 (inactive),0.112,-0.0814,0.644,1.89,0.784,1.3,-0.694,0.612
COCCn1c(C(=O)N(C)C)cc2c1C[C@H]1CN(C(=O)c3ccccc3)[C@@](Cc3ccc(F)cc3)(C(=O)OC)[C@@H]21,0.985,0.916 (inactive),0.073,0.197,0.859,2.02,-0.0593,0.459,0.194,0.787
C=CCC(OC(C)=O)[C@@H]1[C@@H](N(Cc2ccc(-c3ccccc3)cc2)C(=O)c2ccc(C)cc2)c2cc(OCCCO)ccc2N1C(=O)Cc1ccc(OC)cc1 (stereo not given in full),-0.0547,0.39 (inactive),-0.0208,-0.0131,-0.249,0.0567,0.179,-0.248,-0.0845,0.733
O=C(NCC(O)CO)[C@@]1(Cc2ccccc2)N=C(c2ccc(OCCCO)cc2)O[C@H]1c1ccccc1 (stereo not given in full),0.944,0.805 (inactive),0.331,0.257,0.852,2.83,1.01,1.24,-1.34,0.785
CCOC(=O)N1C(c2ccc(OCCCO)cc2)=NC(C(=O)OC)N1C(=O)OCC (stereo not given),0.878,-0.363 (inactive),0.183,-0.0326,0.733,1.73,0.626,1.18,-0.105,1.09
COCCn1c(C(=O)N2CCCC2)cc2c1C[C@H]1CN(C(=O)c3ccccc3)[C@@](Cc3ccc(OC)cc3)(C(=O)OC)[C@@H]21,1.11,0.433 (inactive),0.512,0.384,0.868,2.11,1.11,0.424,-0.975,1.05
COCCOC(=O)N1C(=O)[C@@]2(c3ccccc31)[C@H](c1ccc(O)cc1)N1[C@H](c3ccccc3)[C@H](c3ccccc3)OC(=O)[C@H]1[C@@H]2C(N)=O,0.436,0.313 (inactive),-0.27,-0.114,0.711,0.531,-0.0821,-0.764,-1.04,0.035
